Screening data: PubChem BioAssay, National Center for Advancing Translational Sciences (NCATS)
A selection: hits, their analogues and other compounds. The true share with any hit is near 1.4%.
pAkt inh: HTS Assay for Inhibitors of Akt Phophorylation: Primary Screen; Neuro2A IGF-stimulated pAkt S473 HTRF, 20 min; stronger effect = lower value; activity change, % for hits at 50 µM; 360,000 compounds, 0.32% hits; AID 651550, 2012; in the data active means activity change below about -80%; inconclusive means mostly about -51% to -80%
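Neuro2A cells (4,500/well, DMEM with 0.5% FBS) were treated with compound at a single 50 µM final concentration, stimulated with 6 nM IGF for 20 min at 37 °C, and lysed. Phospho-Akt Ser473 was read by HTRF as 665/615 ratio ×10^4.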
ASM inhibitor: Inhibitors of Secretory Acid Sphingomyelinase (S-ASM): qHTS. Potency, µM (highest dose often 57.5 µM), actives largely listed as inhibitors. 340,000 compounds, 0.006% hits. AID 504937, 2011. Sphingomyelin phosphodiesterase (Homo sapiens), P17405. placental ASM, HMU-PC fluorogenic substrate, 60 min
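Human placenta-derived ASM preincubated with compound 10 min at room temperature, then reacted with 9 uM (final) fluorogenic HMU-PC substrate for 60 min at 37 C. Stop solution raises pH to 10; fluorescence read at Ex 386/Em 447 nm.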
Vif-APOBEC3G blk: qHTS for Inhibitors of Vif-A3G Interactions: qHTS; HeLa A3G-eYFP + Vif (tagged APOBEC3G with the HIV-1 protein that degrades it), YFP fluorescence, overnight; Potency, µM (titrated, usually from 46.1 µM), hits mostly inhibitors; 410,000 compounds, 0.076% hits; AID 602310, 2012; further: nearly all actives have a fitted effect of over 60% in size
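Read-out is eYFP fluorescence (Ex 488/Em 500-530) from Vif-expressing HeLa A3G-eYFP cells; more signal means A3G escaped Vif-mediated degradation. Cells plated overnight, compound pinned in, incubated overnight at 37 deg C.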
Vif-A3F inh: qHTS for Inhibitors of Vif-A3F Interactions: qHTS; 390,000 compounds, 0.2% hits; AID 602313, 2012; Potency, µM (doses to about 46.1 µM); HeLa A3F-eYFP + Vif (tagged APOBEC3F with the HIV-1 protein that degrades it), YFP fluorescence increase; further: nearly all actives have a fitted effect of over 65% in size
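HeLa cells stably expressing A3F-eYFP plus Vif, plated and incubated overnight at 37 deg C, then exposed to compounds overnight at 37 deg C. Blocked degradation read as raised yellow fluorescence (Ex 488/Em 500-530).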
ALOX12 inh: Primary qHTS assay for inhibitors of human arachidonate 12S-lipoxygenase (ALOX12): Round 2; Polyunsaturated fatty acid lipoxygenase ALOX12 (Homo sapiens), P18054; purified 12hLO, xylenol orange hydroperoxide absorbance; Potency, µM (titrated, usually from 108 µM), usual class: inhibitors; 580,000 compounds, 1.1% hits
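Purified human 12hLO (150 nM final) in 25 mM Hepes, 0.01% Triton X-100, pH 7.0 was preincubated 15 min at room temperature with compound. Then 40 uM arachidonic acid was added, 30 min. Hydroperoxide was read by Fe-XO absorbance ratio 573/405 nm.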
TSG101-PTAP inh: qHTS Assay for Iinhibitors of HIV-1 Budding by Blocking the Interaction of PTAP/TSG101; Potency, µM (titrated, usually from 115 µM), usual class: inhibitors; Fluorescence polarization, FITC-PTAP peptide / Tsg101 binding; 340,000 tested, under 10 active; AID 493005, 2010; Tumor susceptibility gene 101 protein (Homo sapiens), Q99816; active means well fitted inhibition curve with a large enough effect in the main read-out, with a control signal flat, not every such curve was filed as active; inconclusive means small, poorly fitted or top-dose-only effect, or effect the other way, or a change in a side signal; inactive means no such curve, though single readings can be large or run the other way
Target sequence (Q99816 whole entry, looked up): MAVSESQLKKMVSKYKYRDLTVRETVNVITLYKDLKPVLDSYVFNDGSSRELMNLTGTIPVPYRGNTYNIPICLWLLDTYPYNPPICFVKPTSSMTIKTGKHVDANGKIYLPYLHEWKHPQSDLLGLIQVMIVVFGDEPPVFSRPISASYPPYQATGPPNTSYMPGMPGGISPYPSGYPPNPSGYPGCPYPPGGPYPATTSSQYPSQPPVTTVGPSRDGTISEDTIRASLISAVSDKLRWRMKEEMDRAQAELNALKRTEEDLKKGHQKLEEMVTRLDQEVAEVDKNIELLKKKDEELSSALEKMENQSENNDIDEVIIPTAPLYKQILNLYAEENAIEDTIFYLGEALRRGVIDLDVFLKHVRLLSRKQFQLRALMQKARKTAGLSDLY
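Compounds were pin-transferred onto Tsg101 binding domain (10 uM final) in HEPES pH 7.5 buffer, then FITC-PTAP peptide was added at 50 nM final. After 20 min at RT, polarization reported peptide displacement across a qHTS concentration series.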
Hits are given with their value; n = inactive; u = inconclusive; x = not tested or not shown; ! = not active in a repeat; [ ] = remark or other dose. Unless noted, the call rests on the fitted dose curve; in most records, active means well fitted curve in the direction sought with a large enough effect; inconclusive means small, poorly fitted or top-dose-only effect, or another doubt; inactive means no such curve, though single readings can be large; an effect the other way counts as inactive or inconclusive.

SMILES	pAkt inh	ASM inhibitor	Vif-APOBEC3G blk	Vif-A3F inh	ALOX12 inh	TSG101-PTAP inh
CCCCNC(=O)Cc1c[nH]c2ccccc12	x	x	x	x	n	x
O=C1NC2(CCCC2)C(=O)N1Cc1ncc(-c2cccc(Cl)c2)o1	x	x	x	x	n	x
Cc1ccsc1/C=N/Nc1ccc(F)cc1F	n	n	n	n	40µM	n
Cc1oc(-c2ccccc2)nc1C(=O)N1CCN(CC(=O)N2CCOCC2)CC1	x	x	x	x	n	x
CNS(=O)(=O)c1ccc2c3c(cccc13)C(=O)N2C	n	n	n	n	8.9µM	n
COc1ccccc1CNC(=O)[C@@H]1Cc2c[nH]c3cccc(c23)[C@H](CC(C)C)N1	x	x	x	x	n	x
Cn1c(=O)c2nc(SCCC(=O)Nc3ccccc3)n(C)c2n(C)c1=O	x	x	x	x	n	x
COc1ccc(OC)c(/C=N/N(C)c2ccccc2)c1	n	n	n	n	u	n
Clc1cc(Cl)c(N/N=C/C(Br)=C/c2ccccc2)c(Cl)c1	x	x	x	x	6.3µM	x
O=C(O)C(Cc1ccccc1)N1C(=O)/C(=C/c2cccs2)SC1=S (stereo unspecified)	n	n	n	n	u	n
Cc1ccc(Nc2nc(C(N)=O)c(NC(=O)c3ccccc3Br)s2)cc1	x	x	n	n	14µM	x
Cc1ccc2c(n1)N(C)[C@H](CO)CCN(Cc1ccc(Cl)cc1)C2	x	x	x	x	n	x
Cc1cccc(OCC(=O)NCCCNC(=O)c2cccnc2)c1	n	n	n	n	n	n
CS(=O)(=O)Nc1cccc(NC(=O)c2ccc(-n3ccnc3)c3ccoc23)c1	n	x	n	x	10µM	x
BrC(=C\c1ccccc1)/C=N/Nc1nc2ccccc2[nH]1	n	n	n	n	n	n
COc1ccc(S(=O)(=O)Nc2nc3ccccc3nc2Nc2cccc(C(=O)O)c2)cc1	n	n	n	n	n	n
Clc1ccccc1-n1nnnc1-c1ccncc1	x	x	x	x	n	x
Cc1cc(N2CCCC2)ccc1/C=C1/C(=O)N(C)C(=S)N1C	n	n	u	11.2µM	n	n
CCc1ccc(OCC(=O)Nc2ccc(-c3nc4ccccc4o3)c(O)c2)cc1	-102%	n	n	n	n	n
CCCCCCCCCCCCCCCC[n+]1ccc(/C=N/O)cc1	n	u	n	n	u	n
CN1C(=O)c2cccc(NCCCN3C(=O)c4ccccc4C3=O)c2C1=O	u	n	n	25µM	n	u
O=C(O)Cc1cccc(OCCCN(Cc2cccc(C(F)(F)F)c2Cl)CC(c2ccccc2)c2ccccc2)c1	x	x	x	x	24.3µM!	x
Cn1c(=O)c2c(ncn2CC(=O)Nc2nc3ccc(F)cc3s2)n(C)c1=O	-122%	n	n	n	u	n
O=C(Oc1cccc(NC(=O)c2ccco2)c1)c1cccc(S(=O)(=O)N2CCCCC2)c1	-116%	n	n	n	n	n
COc1ccc(CN2C(=O)C(n3c(C)ccc3C)c3cc(OC(F)(F)F)ccc32)cc1 (stereo unspecified)	x	x	x	x	40µM	x
SMILES	pAkt inh	ASM inhibitor	Vif-APOBEC3G blk	Vif-A3F inh	ALOX12 inh	TSG101-PTAP inh
COC(=O)c1ccc(Oc2coc3cc(OCc4ccc(C)cc4)ccc3c2=O)cc1	x	x	x	x	n	x
CNC(=O)c1ccc2nc(-c3ccccc3)c(-c3ccccc3)nc2c1	x	x	n	x	x	x
CC1CCN(S(=O)(=O)c2ccc3nc(N4CCN(c5ccccc5)CC4)ccc3c2)CC1	n	n	n	n	n	n
S=c1[nH]nc(-c2ccc(Cl)cc2)n1/N=C/C=C/c1ccco1	n	n	n	n	14.1µM	n
Oc1ccc(C2CCN(c3ccnc4ccccc34)CC2)cc1O	x	x	x	x	3.1µM	x
CC1(C)CCCC(C)(C#CCN2CCN(C(=O)c3ccccc3)CC2)O1 (stereo unspecified)	x	x	x	x	n	x
Cc1cc(C)c(CNC(=O)c2nc(-c3ccnn3C)cc3c2ccn3C(C)C)c(=O)[nH]1	x	x	x	x	n	x
